This is an account of results in PubChem BioAssay AID1347418 (Sanford-Burnham Center for Chemical Genomics, 2020).

In all, about 1,300 compounds went through this assay and about 750 (58%) were called active. This is one part of the list. Values without a mark were called inactive.

The target in the assay is Sulfhydryl oxidase 1 (Homo sapiens) (UniProt O00391). As to the kind of experiment: QSOX1 enzyme inhibitors, primary screen, biochemical, ROS-Glo H2O2 luminescence, HTS (AID 1347418). The settings on record: recombinant QSOX1, ROS-Glo H2O2 luminescence; at 12.5 µM; hits give high values; active = any value above zero.
Chain of Sulfhydryl oxidase 1 (Homo sapiens) (O00391 whole entry, looked up): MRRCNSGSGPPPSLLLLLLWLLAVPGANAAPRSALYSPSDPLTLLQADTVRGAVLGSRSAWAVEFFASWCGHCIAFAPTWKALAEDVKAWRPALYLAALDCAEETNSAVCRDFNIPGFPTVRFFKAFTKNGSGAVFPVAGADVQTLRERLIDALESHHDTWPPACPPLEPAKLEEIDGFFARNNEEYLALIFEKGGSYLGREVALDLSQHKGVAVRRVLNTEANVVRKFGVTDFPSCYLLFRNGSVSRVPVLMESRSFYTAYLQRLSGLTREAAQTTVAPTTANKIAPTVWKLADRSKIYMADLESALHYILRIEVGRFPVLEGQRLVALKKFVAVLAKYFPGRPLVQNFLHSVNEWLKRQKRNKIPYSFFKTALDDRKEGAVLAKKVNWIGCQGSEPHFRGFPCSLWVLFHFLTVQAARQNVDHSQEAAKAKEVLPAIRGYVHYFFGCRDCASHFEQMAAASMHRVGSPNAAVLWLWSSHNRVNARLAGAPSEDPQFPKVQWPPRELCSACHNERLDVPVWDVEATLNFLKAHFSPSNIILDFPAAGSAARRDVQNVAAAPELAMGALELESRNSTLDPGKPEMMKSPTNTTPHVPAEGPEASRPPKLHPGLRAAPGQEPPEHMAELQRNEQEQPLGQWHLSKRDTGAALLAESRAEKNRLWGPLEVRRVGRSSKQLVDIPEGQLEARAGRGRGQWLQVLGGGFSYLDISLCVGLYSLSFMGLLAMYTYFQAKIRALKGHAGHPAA
Take `OCCN1CCN(CC/C=C2/c3ccccc3Sc3ccc(C(F)(F)F)cc32)CC1`: the inhibition (in general, the drop in the measured response relative to a control, in per cent) was 0.6% (active).

`Cc1cccc(C#Cc2ccccc2)n1`: the inhibition was 2.9% (active). With `NCCc1ccc(O)c(O)c1`, the inhibition is 8.1% (active). With `CC1=C(CC(=O)O)c2cc(F)ccc2/C1=C\c1ccc(S(C)(=O)=O)cc1`, the inhibition was 3.1% (active). Take `O=Nc1c(-c2c(O)[nH]c3ccccc23)[nH]c2ccccc12`: the inhibition was 42.8% (active). As for `CC(C)(C)c1ccc(C(=O)CCCN2CCC(OC(c3ccccc3)c3ccccc3)CC2)cc1`, the figure is -3.2%; as for `Clc1ccc(N2CCN(Cc3c[nH]c4ncccc34)CC2)cc1`, 24.1% (active); as for `CCN(CC)CCNC(=O)c1cc(Cl)c(N)cc1OC`, -4.7%. Take `COc1ccc2c(c1)c(CC(=O)O)c(C)n2C(=O)c1ccccc1`: the inhibition is -3.5%. With `O=C1N=C(O)C(c2ccccc2)(c2ccccc2)N1`, the inhibition is -3.8%. As for `NC(CCCP(=O)(O)O)C(=O)O` (stereo not drawn), the figure is 0%; as for `O=C(Nc1ccccc1)c1cc([N+](=O)[O-])ccc1Cl`, 1.2% (active). Regarding `Nc1ncnc2c1nc(Br)n2C1OC2COP(=O)(O)O[C@@H]2C1O` (stereo partly drawn), the inhibition is -1.8%. Take `NCC1OC(O[C@@H]2[C@H](O)C(OC3C(O)C(N)CC(N)C3OC3OC(CO)C(O)C(O)C3N)O[C@@H]2CO)C(N)C(O)C1O` (stereo partly drawn): the inhibition was -3.5%. For the compound `COc1cc2nc(N3CCCN(C)CC3)nc(NC3CCN(Cc4ccccc4)CC3)c2cc1OC`, the inhibition was 1.5% (active).

Take `Cn1c(=O)c2[nH]c(-c3ccc(S(=O)(=O)O)cc3)nc2n(C)c1=O`: the inhibition is -2.4%.

Take `COc1cc2c(cc1OC)-c1cc(=Nc3c(C)cc(C)cc3C)n(C)c(=O)n1CC2`: the inhibition was -1.4%. As to `Nc1nc2c(ncn2[C@@H]2O[C@H](CO)[C@@H](O)[C@@H]2O)c(=O)[nH]1`, the inhibition is -3.6%. On to `CNCCNS(=O)(=O)c1cccc2cnccc12`, for which the inhibition was -3%. As for `COC(=O)C1=CO[C@@H](O)[C@@H]2C(CO)=CC[C@H]12`, the figure is -3.2%; as for `N=C(N)SCCN`, 6.4% (active).

Turning to `Nc1nc2c(ncn2COC(CO)CO)c(=O)[nH]1`, the inhibition was 0.2% (active). As for `CN(C)CCOC(C)(c1ccccc1)c1ccccn1` (stereo not drawn), the figure is -2.5%. In the case of `COc1ccc(Cl)cc1C(=O)NCCc1ccc(S(=O)(=O)NC(=O)NC2CCCCC2)cc1` it was -5.6%; in that of `C[C@H](O)C(=O)C1=Nc2c(nc(N)[nH]c2=O)NC1`, 0.2% (active); in that of `CCOC(=O)C1=C(C)NC(C)=C(C(=O)OC)C1c1cccc([N+](=O)[O-])c1` (stereo not drawn), 1% (active).

As to `NCCCNCCCCNCCCN`, the inhibition was -1.8%. For `NC(=O)c1ncn([C@@H]2O[C@H](CO)[C@@H](O)[C@H]2O)n1`, the inhibition is -3.1%. `CCN(CC)CCCC(C)Nc1ccnc2cc(Cl)ccc12` (stereo not drawn): the inhibition is -4.9%.

`CC(CN(C)C)CN1c2ccccc2CCc2ccccc21` (stereo not drawn): the inhibition was 2% (active). Turning to `CCN1CCC[C@H]1CNC(=O)c1cc(S(N)(=O)=O)ccc1OC`, the inhibition is -1.2%. On to `CCCOC(=O)c1c(-c2ccccc2)nc(CC)c(C(=O)SCC)c1CCC`, for which the inhibition was -3.6%.

Consider `Cn1cnc2c(NCc3ccccc3)nc(NCCO)nc21`, for which the inhibition was 1.3% (active).

As for `C=C1C[C@@]23CC[C@H]4[C@@](C)(CCC[C@@]4(C)C(=O)O)[C@@H]2CC[C@]1(O)C3`, the inhibition was -3.8%. In the case of `O=C(O)c1cc(=O)c2c(Cl)cc(Cl)cc2[nH]1` it was -1%; in that of `CCCCC1C(=O)N(c2ccccc2)N(c2ccccc2)C1=O`, -5.9%. As for `CCCc1c(-c2ccc(O)cc2)nn(-c2ccc(O)cc2)c1-c1ccc(O)cc1`, the figure is 17.5% (active); as for `CCN(CC)CCNC(=O)c1ccc(NS(C)(=O)=O)cc1`, -0.3%.

For the compound `COCc1nc2c([nH]1)c(=O)n(C)c(=O)n2CC(C)C`, the inhibition is -1.5%.

Consider `COc1ccc(NC(=O)c2ccc(-c3ccc(-c4noc(C)n4)cc3C)cc2)cc1N1CCN(C)CC1`, for which the inhibition was -1.1%. `COc1ccc(CCn2nnnc2C2(c3ccc(C)cc3)CC2)cc1`: the inhibition was 0.5% (active). As to `CSc1ccc2c(c1)C(N1CCN(C)CC1)Cc1ccccc1S2` (stereo not drawn), the inhibition is -0.9%. `O=C(O)CCCCCCCC(=O)O`: the inhibition is -1.7%. Regarding `NC(=O)N1c2ccccc2C=Cc2ccccc21`, the inhibition is -1.4%. For the compound `Oc1cc2c(cc1O)CN(C(=S)NCCc1ccc(Cl)cc1)CCC2`, the inhibition was 25.5% (active). With `CCCN1C[C@H](CSC)C[C@@H]2c3cccc4[nH]cc(c34)C[C@H]21`, the inhibition is 7.8% (active). As to `CCCCCCCCCC(=O)NC(CN1CCOCC1)[C@H](O)c1ccccc1` (stereo partly drawn), the inhibition is 4.7% (active). Turning to `O=c1cc(O)cc(/C=C/c2ccc(O)c(O)c2)o1`, the inhibition was 30.2% (active).

For the compound `O=C1C(SCCO)=C(SCCO)C(=O)c2ccccc21`, the inhibition is -58.7%. In the case of `c1ccc([C@H]2CN3CCSC3=N2)cc1` it was -2.6%; in that of `N[C@@H](Cc1c[nH]c2ccc(O)cc12)C(=O)O`, 8.4% (active). As for `c1ccc2c(c1)CC(N1CCN(c3cccc4c3OCCO4)CC1)C2`, the inhibition was 4.5% (active).

Turning to `Cc1[nH]c(=O)c(C#N)cc1-c1ccc2nccn2c1`, the inhibition is 7.1% (active).

`COC(=O)[C@@H](N)Cc1ccc(O)c(O)c1`: the inhibition is 1.3% (active).

For the compound `C=C(C)C1CC=C(C(=O)O)CC1` (stereo not drawn), the inhibition is -1.3%.

Consider `CN1CCN2c3ccccc3Cc3ccccc3C2C1` (stereo not drawn), for which the inhibition is -1.9%. As for `CCCC(=O)NCCc1c2n(c3ccc(OC)cc13)CCCc1ccccc1-2`, the inhibition was 15% (active). In the case of `CC(N)(Cc1ccc(O)cc1)C(=O)O` (stereo not drawn) it was 0%; in that of `OC(CN1CCN(c2cccc(Cl)c2)CC1)C(c1ccccc1)c1ccccc1` (stereo not drawn), 5.1% (active). As for `O=C(c1ccc(Cl)cc1)N1CCN(c2ccc([N+](=O)[O-])c3ncccc23)CC1`, the figure is 1.5% (active).

As for `CC(C)COCC(CN(Cc1ccccc1)c1ccccc1)N1CCCC1` (stereo not drawn), the inhibition was 9.6% (active). Turning to `CCOC(=O)C(C)(C)Oc1ccc(Cl)cc1`, the inhibition was -1.7%. As for `Cc1nc2sccn2c(=O)c1CCN1CCC(=C(c2ccccc2)c2ccc(F)cc2)CC1`, the figure is 1.2% (active).
